PubChem BioAssay (NCATS)
Results filed as inconclusive are left out. Calls of active or inactive are those of the source. The call rests on the fitted dose curve; in most records, active means well fitted curve in the direction sought with a large enough effect; inconclusive means small, poorly fitted or top-dose-only effect, or another doubt; inactive means no such curve, though single readings can be large; an effect the other way counts as inactive or inconclusive.

What was measured:
[1] = tested on: Zika virus NS2B-NS3 protease (unlinked complex); assay: Primary screen GU Rhodamine qHTS for Zika virus inhibitors: Unlinked NS2B-NS3 protease assay (AID 1347159); further: on the % scale 0 is the no-effect control and ±100 the full control effect; nearly all actives have a fitted effect of over 60% in size
Outline: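 In dose–response format, inhibition of unlinked protease (25 nM) was measured with 1.5 microM bis-peptide Rhodamine110 substrate. Aprotinin served as the intraplate control.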

[2] = tested on: Zika virus NS2B-NS3 protease (linked construct); assay: Primary screen NINDS Rhodamine qHTS for Zika virus inhibitors (AID 1347160); further: nearly all actives have a fitted effect of over 55% in size
Outline: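 Each compound, titrated, sat 15 min with 25 nM linked protease before 1.5 microM Rhodamine110 substrate went in. Fluorescence gain over the next 15 min, in pH 8.0 Tris with Tween 20, gave Hill-fitted curves.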

[3] = target: Calcium and integrin-binding protein 1 (Homo sapiens) (UniProt Q99828); assay: Primary qHTS for Identification of Calcium Integrin Binding Protein 1 (CIB1) Competitor (AID 1508620);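 further: GST tagged CIB1 binding a fluorescein labelled alphaIIb integrin peptide tracer; top concentration of the series differs between compounds; on the % scale 0 is the no-effect control and ±100 the full control effect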
Chain of Calcium and integrin-binding protein 1 (Homo sapiens) (Q99828 whole entry, looked up): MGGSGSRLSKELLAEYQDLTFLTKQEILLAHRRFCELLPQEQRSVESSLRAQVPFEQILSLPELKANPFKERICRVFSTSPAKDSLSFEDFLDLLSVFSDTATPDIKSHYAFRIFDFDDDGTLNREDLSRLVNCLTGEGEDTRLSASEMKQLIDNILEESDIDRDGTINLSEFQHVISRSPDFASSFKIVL
Outline: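 CIB1-GST (1 uM final) and compound incubated 15 min at room temperature before adding FITC-alphaIIb peptide tracer (100 nM final). Competition for binding read by fluorescence polarization (ex 480, em 540) after another 15 min at room temperature.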

[4] = target: Glutathione peroxidase 1 (Homo sapiens) (UniProt P07203); assay: Primary qHTS Assay for Inhibitors of Recombinant Selenoprotein Glutathione Peroxidase 1 (GPX1) (AID 1845191); further: nearly all actives have a fitted effect of over 65% in size
Chain of Glutathione peroxidase 1 (Homo sapiens) (P07203 whole entry, looked up): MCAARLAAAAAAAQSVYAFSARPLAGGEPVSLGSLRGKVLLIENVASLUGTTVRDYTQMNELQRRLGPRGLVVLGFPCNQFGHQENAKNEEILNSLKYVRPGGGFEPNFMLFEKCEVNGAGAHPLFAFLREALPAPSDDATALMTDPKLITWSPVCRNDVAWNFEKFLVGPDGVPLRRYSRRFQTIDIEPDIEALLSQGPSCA
Outline: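 NADPH consumption tracked by fluorescence at 340/450 nm between t=0 and t=15 min, room temperature. Final mix: 10 nM GPX1, 100 nM glutathione reductase, 1 mM GSH, 0.5 mM NADPH, 0.5 mM cumene hydroperoxide, 0.01% BSA; 30 min compound–enzyme preincubation.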

[5] = target: Phospholipid hydroperoxide glutathione peroxidase GPX4 (Homo sapiens) (UniProt P36969); assay: Primary qHTS Assay for Inhibitors of Recombinant Selenoprotein Glutathione Peroxidase 4 (GPX4) (AID 1845192); further: on the % scale 0 is the no-effect control and ±100 the full control effect; nearly all actives have a fitted effect of over 65% in size
Chain of Phospholipid hydroperoxide glutathione peroxidase GPX4 (Homo sapiens) (P36969 whole entry, looked up): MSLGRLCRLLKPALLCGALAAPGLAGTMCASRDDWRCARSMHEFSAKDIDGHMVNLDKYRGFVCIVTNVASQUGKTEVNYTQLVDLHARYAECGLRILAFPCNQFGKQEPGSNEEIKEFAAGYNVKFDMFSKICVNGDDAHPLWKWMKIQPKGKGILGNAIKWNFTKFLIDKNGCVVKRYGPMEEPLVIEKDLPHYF
Outline: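 NADPH consumption followed by fluorescence at 340/450 nm, t=0 and after 15 min at room temperature. Reaction started with cumene hydroperoxide (0.5 mM final) after 30 min compound–GPX4 preincubation; final 200 nM GPX4, 100 nM GR, 1 mM GSH, 0.5 mM NADPH.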

[6] = target: Luciferin 4-monooxygenase (Photinus pyralis) (UniProt P08659); assay: Primary firefly luciferase (FLuc) qHTS assay for identification of artifact compounds. (AID 1845220); settings: outcome: dose series up to 54.1 µM unless noted; further: nearly all actives have a fitted effect of over 60% in size
Outline: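 Cell-free, 1536-well qHTS. Buffer pH 7.6 with 0.01% Tween-20 and 0.05% BSA; 10 uM D-luciferin, 10 uM ATP; 10 nM P. pyralis luciferase; luminescence after 5 min.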

[7] = Primary fluorescence-based thiol-reactive (MSTI) qHTS assay for identification of artifact compounds. (AID 1845221);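 further: thiol-reactive compounds lower the probe fluorescence signal; nearly all actives have a fitted effect of over 65% in size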
Outline: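 MSTI probe at 4 uM final in 2% DMSO/PBS pH 7.4; compounds, 1 h at room temperature in dark. Fluorescence Ex/Em 525/598 nm, normalised to Acetyl-MSTI and MSTI, fitted to 4-parameter Hill.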

[8] = tested on: Nanoluciferase (engineered Oplophorus gracilirostris luciferase); assay: Primary Nanoluciferase (NLuc) qHTS assay for identification of artifact compounds. (AID 1845222);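 further: 0% = DMSO and -100% = no enzyme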
Outline: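 Compounds are pinned into diluted (1:55) conditioned medium of NLuc-expressing S16 cells and held 15 min at room temperature protected from light. Nano-Glo substrate follows, and luminescence is read 5 min later.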

CRL-7250 = normal cell line; assay: Cytotoxic Profiling of Annotated Libraries Using Quantitative High-Throughput Screening (AID 1296008); settings: Five cell lines viability, CellTiter-Glo ATP luminescence, 48-72 h; max response: stronger effect = lower value; further: nearly all actives have a fitted effect of over 60% in size; on max response: on the % scale 0 is the no-effect control and ±100 the full control effect
Outline: (§1)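 Cytotoxicity was measured as CellTiter-Glo ATP luminescence, read after 10 min at room temperature. Compound treatment of the cells lasted 48 or 72 hr at 37 degrees Celsius in a qHTS format.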

C33A = assay: Primary qHTS to identify gynecologic anti-cancer compounds using libraries of approved drugs and bioactive compounds (AID 1345084); settings: Gynecologic cancer cell panel viability, ATPlite luminescence, 48 h; series mostly up to 57.5 µM; further: on the % scale 0 is the no-effect control and ±100 the full control effect; nearly all actives have a fitted effect of over 55% in size
Outline: (§2)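 Cells, 1,000 per well, plated 16 h, then exposed 48 h at 37 C to compounds. Viability by ATPlite luminescence after 15 min at room temperature.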

CAOV3 = assay: as above; settings: Gynecologic cancer cell panel viability, ATPlite luminescence, 48 h; series mostly up to 57.5 µM
Outline: as §2

CASKI = assay: as above; settings: Gynecologic cancer cell panel viability, ATPlite luminescence, 48 h; series mostly up to 57.5 µM
Outline: as §2

Es-2 = assay: as above; settings: Gynecologic cancer cell panel viability, ATPlite luminescence, 48 h; series mostly up to 57.5 µM
Outline: as §2

OV90 = assay: as above; settings: Gynecologic cancer cell panel viability, ATPlite luminescence, 48 h; series mostly up to 57.5 µM
Outline: as §2

Tov-21-G = assay: as above; settings: Gynecologic cancer cell panel viability, ATPlite luminescence, 48 h; series mostly up to 57.5 µM
Outline: as §2

NIH3T3 = assay: Cytotoxic Profiling of Annotated Libraries Using Quantitative High-Throughput Screening (AID 1296008); settings: Five cell lines viability, CellTiter-Glo ATP luminescence, 48-72 h; max response: stronger effect = lower value; further: nearly all actives have a fitted effect of over 60% in size; on max response: on the % scale 0 is the no-effect control and ±100 the full control effect
Outline: as §1

Hek293T = assay: Primary qHTS to identify gynecologic anti-cancer compounds using libraries of approved drugs and bioactive compounds (AID 1345084); settings: Gynecologic cancer cell panel viability, ATPlite luminescence, 48 h, control line for the selectivity index; series mostly up to 57.5 µM; further: on the % scale 0 is the no-effect control and ±100 the full control effect; nearly all actives have a fitted effect of over 55% in size
Outline: as §2

PA-1 = assay: as above; settings: Gynecologic cancer cell panel viability, ATPlite luminescence, 48 h; series mostly up to 57.5 µM
Outline: as §2

Tov112D = assay: as above; settings: Gynecologic cancer cell panel viability, ATPlite luminescence, 48 h; series mostly up to 57.5 µM
Outline: as §2

JEG-3 = assay: as above; settings: Gynecologic cancer cell panel viability, ATPlite luminescence, 48 h; series mostly up to 57.5 µM
Outline: as §2

O=C1CN=C(c2cccc(Br)c2)c2oc3ccccc3c2N1
inactive: Potency [1] | Potency [2] | Potency [3] | Potency [4] | Potency [5] | outcome [6] | Potency [7] | Potency [8] | outcome (CRL-7250) | Potency (C33A) | Potency (CAOV3) | Potency (CASKI) | Potency (Es-2) | Potency (OV90) | Potency (Tov-21-G)

COc1ccc(CCNCc2ccc(OC)c3ccccc23)cc1
inactive: Potency [1] | Potency [2] | Potency [3] | Potency [4] | Potency [5] | outcome [6] | Potency [7] | Potency [8] | max response (CRL-7250) -2.06% | max response (NIH3T3) -21.8% | Potency (C33A) | Potency (CAOV3) | Potency (CASKI) | Potency (Es-2) | Potency (Hek293T) | Potency (OV90) | Potency (PA-1) | Potency (Tov-21-G) | Potency (Tov112D)

NC(=O)[C@@H](CC1CC1)[C@@H](CCC(F)(F)F)C(=O)N[C@H]1N=C(c2ccccc2)c2cccc(F)c2NC1=O
inactive: Potency [1] | Potency [2] | Potency [3] | Potency [4] | Potency [5] | outcome [6] | Potency [7] | Potency [8] | max response (NIH3T3) -16.9% | Potency (C33A) | Potency (CAOV3) | Potency (CASKI) | Potency (Es-2) | Potency (Hek293T) | Potency (JEG-3) | Potency (OV90) | Potency (PA-1) | Potency (Tov-21-G) | Potency (Tov112D)

Cc1ccc(Cn2nc(C(=O)N[C@@H]3C(C)(C)[C@@H]4CC[C@@]3(C)C4)cc2-c2ccc(Cl)c(C)c2)cc1
inactive: Potency [1] | Potency [2] | Potency [3] | Potency [4] | Potency [5] | outcome [6] | Potency [7] | Potency [8] | max response (CRL-7250) 0.138% | max response (NIH3T3) -3.82% | Potency (C33A) | Potency (CASKI) | Potency (Es-2) | Potency (Hek293T) | Potency (JEG-3) | Potency (OV90) | Potency (PA-1) | Potency (Tov-21-G) | Potency (Tov112D)

COc1cc2c(cc1O)C1(C)CCC(O)C(C)(C)C1CC2=O (stereo not given)
inactive: Potency [1] | Potency [2] | Potency [3] | Potency [4] | Potency [5] | outcome [6] | Potency [8] | outcome (NIH3T3) | Potency (C33A) | Potency (CAOV3) | Potency (CASKI) | Potency (Es-2) | Potency (Hek293T) | Potency (JEG-3) | Potency (OV90) | Potency (PA-1) | Potency (Tov-21-G) | Potency (Tov112D)

Cc1[nH]c2ccc(Cl)cc2c1CCN(C)C
inactive: Potency [1] | Potency [2] | Potency [3] | Potency [4] | Potency [5] | outcome [6] | Potency [7] | Potency [8] | max response (CRL-7250) -0.626% | outcome (NIH3T3) | Potency (C33A) | Potency (CAOV3) | Potency (CASKI) | Potency (Es-2) | Potency (Hek293T) | Potency (JEG-3) | Potency (OV90) | Potency (PA-1) | Potency (Tov-21-G) | Potency (Tov112D)
